# Source: PubChem BioAssay (EPA / NIEHS)
# Inconclusive results are not listed. Calls of active or inactive are those of the source. How the source made its calls: active means hit-call score of the fitted dose curve at least 0.9, where 1 is the maximum; inconclusive means response in the unintended direction; inactive means score below 0.9.
# Experiment: ACEA_AR_antagonist_AUC_viability: ACEA Biosciences xCELLigence Real-Time Cell Analysis on Androgen Receptor Antagonism for Viability (AID 2283776);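 further: area under impedance growth curve at 80 h after dosing as viability; hits lower the growth signal relative to DMSO meaning cytotoxicity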
# Protocol: ACEA_AR_antagonist is a cell-based, single-readout assay that uses 22Rv1, a human prostate cancer cell line, with measurements taken at 80 hours after chemical dosing in a 384-well plate, although TO5 and TO6 (mc0.srcf) used a 96-well plate. Differences in plate size can be ignored given data normalization.ACEA_AR_80hr is one of two assay component(s) measured or calculated from the […] assay. It is designed to make measurements of real-time cell-growth kinetics, a form of growth reporter, as detected with electrical impedance signals by Real-Time Cell Electrode Sensor (RT-CES) technology.Data from the assay component ACEA_AR_antagonist_AUC_viability was analyzed in the positive analysis fitting direction relative to DMSO as the negative control and baseline of activity. Using a type of growth reporter, loss-of-signal activity can be used to understand changes in the viability. Furthermore, this assay endpoint can be referred to as a secondary readout, because this assay has produced multiple assay endpoints where this one serves a viability function. To generalize the intended target to other relatable targets, this assay endpoint is annotated to the cell cycle intended target family, where the subfamily is cytotoxicity.
# The xCELLigence system Multi-E-Plate stations were used to measure the time-dependent response to chemicals. Each compound was tested in an eight-point, 1:4 serial dilution series starting at a maximum final concentration of 100 uM. A maximum starting concentration of 0.5% DMSO was present in the 100 uM chemical samples and was diluted along with the test article dilution series. The screen was performed in biological duplicate using two separate, 96-well, E-Plates 96 for each dilution series (n = 2). Positive controls (MG132 and testosterone) and a negative control (assay media) were tested in quadruplicate on each testing plate. Then, 0.5% and 0.125% DMSO were tested in duplicates in each plate to serve as solvent controls for the 2 highest concentrations of testing compounds: 100 uM and 25 uM. Reference compounds were tested with 8 concentrations with 1:5 serial dilutions. All screening was carried out by ACEA Biosciences, Inc. (San Diego, CA). 22Rv1 cells purchased from ATCC were maintained in media supplemented with 10% fetal bovine serum (FBS). Before screening, 22Rv1 cells were preconditioned in assay medium. Cells were then detached and seeded in E-Plates 96 in assay medium. After overnight monitoring of growth once every hour, compounds were added to […] cells and remained in the medium until the end of the experiment. Cellular responses were then recorded once every 5 min for the first 5 h, and once every hour for an additional 100 h.
Compound,outcome,AC50
[O-][Cl+]O,inactive,
c1ccc(N=Nc2ccccc2)cc1,inactive,
C[N+](C)(C)CC1CO1 (stereo not given),inactive,
CC(O)CCO (stereo not given),inactive,
CO[C@@H]1[C@H](OC(=O)NC(=O)CCl)CC[C@]2(CO2)[C@H]1[C@@]1(C)O[C@@H]1CC=C(C)C,,3.27 µM (active)
c1ccc2c(c1)oc1ccccc12,inactive,
CN(C)c1ccccc1,inactive,
Nc1ccc(Cc2ccc(N)cc2)cc1,,28.1 µM (active)
O=[N+]([O-])C(Br)(CO)CO,,39 µM (active)
CCNS(=O)(=O)C(F)(F)C(F)(F)C(F)(F)C(F)(F)C(F)(F)C(F)(F)C(F)(F)C(F)(F)F,inactive,
Oc1ccc2ccc3cccc4ccc1c2c34,,74.6 µM (active)
CC(C)N(Cc1ccccc1)C(=O)C(C)(C)C,inactive,
C[C@]12C=CC3=C4CCC(=O)C=C4CC[C@H]3[C@@H]1CC[C@@H]2O,inactive,
COP(=S)(OC)SCN1C(=O)c2ccccc2C1=O,,64.7 µM (active)
CC(C)(C)OOC(=O)c1ccccc1,inactive,
CCOc1cccc(C2(N3CCN(c4ccccc4)CC3)CCC(C)CC2)c1 (stereo not given),inactive,
CC(C)(OOC(C)(C)c1ccccc1)c1ccccc1,,24.5 µM (active)
O=C(N[C@H](c1ccccc1)[C@@H]1CN2CCC1CC2)c1c(Cl)ccc(C(F)(F)F)c1Cl,,55.8 µM (active)
CNC(=O)Oc1cccc2c1OC(C)(C)C2,inactive,
Nc1cc(Cl)cc(C(=O)O)c1Cl,inactive,

Compound,outcome,AC50
Clc1ccccc1Cl,inactive,
CC(C)(C)C(O)(CCc1ccc(Cl)cc1)Cn1cncn1 (stereo not given),,58.9 µM (active)
CC(C)(C)OOC(C)(C)CCC(C)(C)OOC(C)(C)C,inactive,
ClC1=C(Cl)[C@]2(Cl)[C@H]3[C@H]([C@@H]4C=C[C@H]3C4)[C@@]1(Cl)C2(Cl)Cl,,18.1 µM (active)
CN(C)c1ccc(C(=O)c2ccc(N(C)C)cc2)cc1,,9.62 µM (active)
CN(C)C(=O)Nc1ccc(Cl)cc1,,50 µM (active)
CC(C)(O)c1cnn2c(-c3ccc(F)c(-c4c(F)cccc4C#N)c3)cnc2n1,,51.1 µM (active)
C=CCc1ccc2c(c1)OCO2,inactive,
[As]#[In],inactive,
O=C1CCCO1,inactive,
CCCCCOC(=O)c1ccccc1C(=O)OCCCCC,,67.9 µM (active)
CCCCCCCCCCCCCN1CC(C)OC(C)C1 (stereo not given),inactive,
CCCCC(CC)COC(=O)c1ccc(C(=O)OCC(CC)CCCC)c(C(=O)OCC(CC)CCCC)c1 (stereo not given),inactive,
CCCCCCCCn1sccc1=O,,18.4 µM (active)
CCC[CH2][Sn]([Cl])([CH2]CCC)[CH2]CCC,,0.631 µM (active)
c1ccc2c(c1)-c1cccc3cccc-2c13,,8.92 µM (active)
Cc1ccc(N=C=O)cc1N=C=O,,24 µM (active)
N#CC(Br)Br,inactive,
Cc1cccc(N)c1N,inactive,
O=C(Nc1ccccc1)c1ccccc1I,inactive,
